# Results reported in PubChem BioAssay.
# Activity calls are given as the source filed them.
# Experiments:
# [1] = E. coli DRC41 culture turbidity changes, primary screen, E. coli filamentation inducer project, strain DRC41, OD650, 48 h (AID 1152);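 also: E. coli MC1000 strain DRC41 lacking acrAB efflux pump and sulA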; conditions: E. coli DRC41 (acrAB sulA), higher = more signal, called active from +8 up or from −8 down
# [2] = small-molecule binders of probe aLefty1, primary screen, biochemical, small-molecule microarray, 635/667 nm fluorescence (AID 1153); conditions: higher = more signal;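 also: score merges spot fluorescence with signal-to-noise ratio from the scanned slide images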
# [3] = PSAC antagonists in infected red cells, primary screen, cell-based, P. falciparum Indochina, OD700, 1 h (AID 1154); conditions: P. falciparum Indochina infected RBC osmotic lysis, higher = more signal, called active from +8 up or from −8 down
# [4] = PSAC antagonists in infected red cells, primary screen, cell-based, P. falciparum Indochina, OD700, 2 h (AID 1155);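 also: lysis reports solute entry through the parasite surface anion channel PSAC; channel blockers reduce lysis of infected cells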; conditions: P. falciparum Indochina infected erythrocytes, osmotic lysis OD700; higher = more signal, called active from +8 up or from −8 down
# [5] = osmotic lysis modulators in infected erythrocytes, primary screen, PSAC antagonist project, cell-based, P. falciparum Indochina, OD700, 3 h (AID 1156); conditions: higher = more signal, called active from +8 up or from −8 down
# [6] = PSAC antagonists in infected red cells, primary screen, cell-based, P. falciparum Indochina, OD700, 18 h (AID 1157); conditions: P. falciparum Indochina infected erythrocytes, osmotic lysis OD700, 18 h; higher = more signal, called active from +8 up or from −8 down
# [7] = modulators of S6 phosphorylation in cells, primary screen, cell-based, A549, cytoblot, luminescence, serum-stimulated (AID 1158); conditions: A549 phospho-S6 cytoblot, 5 h, higher = more signal;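 also: serum-stimulated A549 lung adenocarcinoma cells; signal is phosphorylated S6 detected by cytoblot immunostaining with HRP secondary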
# [8] = target: NADPH oxidase 2 (Homo sapiens) (UniProt P04839); test: NOX2-dependent H2O2 signal modulators, primary screen, NOX inhibitor project, cell-based, HEK293-NOX2, PMA-stimulated, Amplex Red fluorescence (AID 1159); conditions: 45 min, higher = more signal, called active from +8 up or from −8 down; also: test concentration not given here
# Chain of NADPH oxidase 2 (Homo sapiens) (P04839 whole entry, looked up): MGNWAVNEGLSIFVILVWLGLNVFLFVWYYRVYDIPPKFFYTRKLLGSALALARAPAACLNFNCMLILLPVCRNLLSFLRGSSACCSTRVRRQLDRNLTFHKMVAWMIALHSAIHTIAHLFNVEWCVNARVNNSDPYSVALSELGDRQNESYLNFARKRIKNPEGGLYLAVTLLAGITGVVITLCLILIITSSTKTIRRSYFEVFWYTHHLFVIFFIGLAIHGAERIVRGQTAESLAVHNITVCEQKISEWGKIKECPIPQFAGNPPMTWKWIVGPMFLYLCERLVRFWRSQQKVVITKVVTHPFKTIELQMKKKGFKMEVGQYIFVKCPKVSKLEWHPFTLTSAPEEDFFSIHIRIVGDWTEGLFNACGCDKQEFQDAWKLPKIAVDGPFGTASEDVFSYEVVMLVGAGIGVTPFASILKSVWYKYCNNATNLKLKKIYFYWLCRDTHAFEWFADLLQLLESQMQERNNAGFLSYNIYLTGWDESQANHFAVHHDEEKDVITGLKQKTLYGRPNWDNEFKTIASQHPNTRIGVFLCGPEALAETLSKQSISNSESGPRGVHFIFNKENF
# [9] = target: NADPH oxidase 4 (Homo sapiens) (UniProt Q9NPH5); test: NOX4-dependent H2O2 signal modulators, primary screen, NOX inhibitor project, cell-based, HEK293-NOX4, tetracycline-induced, Amplex Red fluorescence (AID 1160); conditions: 45 min, higher = more signal, called active from +8 up or from −8 down
# Chain of NADPH oxidase 4 (Homo sapiens) (Q9NPH5 whole entry, looked up): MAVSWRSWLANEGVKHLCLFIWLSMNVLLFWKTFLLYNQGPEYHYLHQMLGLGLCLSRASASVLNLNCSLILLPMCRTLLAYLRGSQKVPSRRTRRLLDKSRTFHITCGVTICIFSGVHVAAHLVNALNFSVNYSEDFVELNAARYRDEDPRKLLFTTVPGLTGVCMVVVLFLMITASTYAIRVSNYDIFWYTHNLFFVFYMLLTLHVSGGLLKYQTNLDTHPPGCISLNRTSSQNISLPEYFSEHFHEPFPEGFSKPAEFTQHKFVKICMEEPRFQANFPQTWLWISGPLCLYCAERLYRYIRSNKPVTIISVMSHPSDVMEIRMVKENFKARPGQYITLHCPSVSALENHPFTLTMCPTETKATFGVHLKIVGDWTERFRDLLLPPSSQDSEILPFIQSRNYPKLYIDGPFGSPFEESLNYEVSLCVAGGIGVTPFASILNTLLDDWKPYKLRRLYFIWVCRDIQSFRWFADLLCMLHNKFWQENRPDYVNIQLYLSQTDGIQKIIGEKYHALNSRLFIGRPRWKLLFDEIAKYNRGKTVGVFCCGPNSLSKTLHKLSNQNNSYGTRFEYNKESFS
# [10] = target: NADPH oxidase 5 (Homo sapiens) (UniProt Q96PH1); test: NOX5-dependent H2O2 signal modulators, primary screen, NOX inhibitor project, cell-based, HEK293-NOX5, Amplex Red fluorescence (AID 1161); conditions: HEK293-NOX5, ionomycin, 45 min, higher = more signal
# Chain of NADPH oxidase 5 (Homo sapiens) (Q96PH1 whole entry, looked up): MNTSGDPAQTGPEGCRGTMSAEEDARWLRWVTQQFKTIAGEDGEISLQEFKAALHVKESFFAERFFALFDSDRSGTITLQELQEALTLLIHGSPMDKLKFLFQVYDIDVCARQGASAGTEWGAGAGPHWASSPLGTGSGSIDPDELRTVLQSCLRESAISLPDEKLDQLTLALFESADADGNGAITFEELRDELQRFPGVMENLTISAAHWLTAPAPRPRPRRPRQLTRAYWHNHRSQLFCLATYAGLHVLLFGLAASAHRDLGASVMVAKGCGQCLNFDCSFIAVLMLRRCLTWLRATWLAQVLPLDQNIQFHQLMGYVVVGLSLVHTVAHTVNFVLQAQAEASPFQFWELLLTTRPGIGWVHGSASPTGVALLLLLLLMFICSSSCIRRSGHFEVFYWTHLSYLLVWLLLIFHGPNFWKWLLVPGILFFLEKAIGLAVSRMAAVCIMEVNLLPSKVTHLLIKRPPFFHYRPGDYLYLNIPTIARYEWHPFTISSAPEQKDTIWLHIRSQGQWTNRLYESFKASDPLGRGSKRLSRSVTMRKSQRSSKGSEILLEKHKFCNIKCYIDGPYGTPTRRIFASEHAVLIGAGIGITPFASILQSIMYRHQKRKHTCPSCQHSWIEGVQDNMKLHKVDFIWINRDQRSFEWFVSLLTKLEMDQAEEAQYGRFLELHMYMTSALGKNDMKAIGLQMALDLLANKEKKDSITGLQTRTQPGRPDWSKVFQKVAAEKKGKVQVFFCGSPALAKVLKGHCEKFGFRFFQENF
# [11] = A549 cell viability effects, profiling panel, calcein-AM fluorescence, 48 h, basal (AID 1162); conditions: higher = more signal; also: test concentration not given here
# [12] = adipocyte viability effects, profiling panel, cell-based, 3T3-L1 adipocytes, calcein-AM fluorescence, 48 h, basal (AID 1163); conditions: 3T3-L1 adipocytes viability, higher = more signal; also: test concentration not given here
# [13] = HepG2 cell viability effects, profiling panel, calcein-AM fluorescence, 48 h, basal (AID 1164); conditions: higher = more signal; also: test concentration not given here
# [14] = MM1S cell viability effects, profiling panel, calcein-AM fluorescence, 48 h, basal (AID 1165); conditions: higher = more signal;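 also: viability of MM1S multiple myeloma cells under basal unstimulated conditions; test concentration not given here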
# [15] = basal RPMI8226 viability, no added stimulus, profiling panel, cell-based, calcein-AM fluorescence, 48 h, PK04 Diversity Set (AID 1166); conditions: RPMI8226 myeloma viability, higher = more signal;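 also: cells grown under basal conditions without added stimulus; test concentration not given here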
# [16] = basal HepG2 mitochondrial membrane potential changes, profiling panel, cell-based, JC-1 fluorescence, 24 h, 100 nL compound (AID 1167); conditions: higher = more signal; also: test concentration not given here
# [17] = basal 3T3-L1 adipocyte mitochondrial potential changes, profiling panel, cell-based, JC-1 fluorescence, 3T3-L1 adipocytes, 24 h, 100 nL compound (AID 1168); conditions: JC-1 mitochondrial fluorescence, higher = more signal, called active from +8 up or from −8 down; also: test concentration not given here
# [18] = basal RPMI8226 mitochondrial membrane potential changes, profiling panel, cell-based, JC-1 fluorescence, 24 h, 100 nL compound (AID 1169); conditions: RPMI8226 myeloma, JC-1 mitochondrial potential fluorescence, higher = more signal; also: test concentration not given here
# [19] = basal MM1S mitochondrial membrane potential changes, profiling panel, cell-based, JC-1 fluorescence, 24 h, 100 nL compound (AID 1170); conditions: higher = more signal; also: test concentration not given here
# [20] = A549 lung cancer cell viability effects, profiling panel, resazurin fluorescence, 24 h, PK04 Diversity Set (AID 1171); conditions: higher = more signal, called active from +8 up or from −8 down; also: test concentration not given here
Compound,z-score [1],composite z-score [2],z-score [3],z-score [4],z-score [5],z-score [6],z-score [7],z-score [8],z-score [9],z-score [10],z-score [11],z-score [12],z-score [13],z-score [14],z-score [15],z-score [16],z-score [17],z-score [18],z-score [19],z-score [20]
CO[C@H]1O[C@H](CO)[C@@H](OC(=O)Nc2ccc(Br)cc2)[C@@H]2OC(=O)[C@@H](Cc3ccccc3)C/C=C/C[C@H](Cc3ccccc3)C(=O)O[C@@H]12,0.931 (inactive),0.057,3.36 (inactive),0.956 (inactive),-1.12 (inactive),1.35 (inactive),0.311,0.647 (inactive),0.263 (inactive),0.0979,0.468,0.424,-1.35,-1.41,-3.32,0.125,2.12 (inactive),-1.19,-0.241,-3.17 (inactive)
[N-]=[N+]=Nc1ccccc1C[C@]1(C(=O)NCCN2CCOCC2)COC(c2ccc(OCCCO)cc2)=N1,1.87 (inactive),0.111,21.5 (active),4.14 (inactive),2.57 (inactive),0.913 (inactive),0.148,2.89 (inactive),1.12 (inactive),-0.481,1.84,0.0471,1.31,0.534,0.586,0.157,0.959 (inactive),-0.264,-0.422,0.887 (inactive)
CCOC(=O)C[C@H]1[C@H](OC(=O)c2ccc(-c3ccccc3)cc2)[C@@H](NC(=O)CC(C)C)c2cc(OCCCO)ccc2N1C(=O)c1ccc2ccccc2n1,-0.0672 (inactive),-0.274,2.19 (inactive),0.0409 (inactive),0.457 (inactive),0.238 (inactive),0.2,-1.89 (inactive),0.452 (inactive),-0.0775,1.37,0.556,0.627,0.139,0.0627,1.66,1.47 (inactive),-0.233,-0.411,0.713 (inactive)
COc1ccc(C(=O)Nc2ccc(CN3C(=O)[C@]4(O[C@H](CC(=O)N5Cc6ccccc6C[C@H]5CO)[C@@H]([Si](C)(C)c5ccc(OC)cc5)[C@@H]4C)c4ccccc43)cc2)cc1,-0.298 (inactive),0.0004,3.15 (inactive),1.5 (inactive),1.15 (inactive),0.941 (inactive),0.383,0.545 (inactive),-0.307 (inactive),2.12,-0.513,1.56,0.349,-1.6,-0.786,0.705,-0.212 (inactive),-0.7,-0.911,-1.96 (inactive)
C#CCN(Cc1ccccc1Br)[C@H](/C=C/c1ccccc1)[C@@H](O)Cc1ccccc1,1.47 (inactive),0.0999,1.22 (inactive),0.535 (inactive),-0.553 (inactive),0.132 (inactive),-0.135,-0.193 (inactive),0.109 (inactive),-0.639,-0.892,-0.566,-1.54,-1.63,-3.89,-2.68,-0.694 (inactive),-0.538,0.42,2.3 (inactive)
CC(C)(C)OC(=O)COc1cccc(C(=O)CCN2CCOCC2)c1,0.922 (inactive),0.265,6.63 (inactive),1.21 (inactive),-0.481 (inactive),0.548 (inactive),0.202,-5.78 (inactive),1.09 (inactive),2.12,1.06,0.477,-0.0751,-3.27,-4.4,-1.01,-0.0351 (inactive),-0.885,-2.04,1.5 (inactive)
CCOC(=O)C1=C[C@@H](c2ccccc2)N(S(=O)(=O)c2ccc(C)cc2)[C@H]1c1ccc(OC)cc1,-1.11 (inactive),1.02,1.18 (inactive),1.07 (inactive),0.106 (inactive),0.512 (inactive),-0.887,0.156 (inactive),1.02 (inactive),-0.348,-0.841,-0.0112,-0.157,-0.62,-0.926,1.03,-0.708 (inactive),0.692,-0.441,1.63 (inactive)
NC(=O)NCC#Cc1ccc2c(c1)[C@]1(C(=O)N2)[C@H](C(=O)N2CCN(c3ncccn3)CC2)[C@H]2C(=O)O[C@H](c3ccccc3)[C@H](c3ccccc3)N2[C@@H]1c1ccc(O)cc1,-1.08 (inactive),0.141,-0.362 (inactive),-0.136 (inactive),0.174 (inactive),-0.302 (inactive),0.435,1.13 (inactive),0.162 (inactive),0.437,0.348,-0.173,-0.388,-0.977,0.18,-1.99,-1.02 (inactive),-0.315,0.247,-0.292 (inactive)
COC(=O)[C@@]1(Cc2ccc(OC)cc2)[C@H]2c3cc(C(=O)N(C)C)n(Cc4ccc(OC(F)(F)F)cc4)c3C[C@H]2CN1C(=O)c1ccccc1,-1.81 (inactive),0.407,0.404 (inactive),0.542 (inactive),0.219 (inactive),0.569 (inactive),-1.19,0.262 (inactive),-0.787 (inactive),-0.499,-1.34,-0.306,-0.77,-3.39,-4.11,-2.18,-0.922 (inactive),-0.791,-2.79,-1.36 (inactive)
